# Reference: PubChem BioAssay (EPA / NIEHS)
# Records with an inconclusive call do not appear. Activity calls are given as the source filed them. How the source made its calls: active means hit-call score of the fitted dose curve at least 0.9, where 1 is the maximum; inconclusive means response in the unintended direction; inactive means score below 0.9.
# Target: human Matrix Metalloproteinase-1 (MMP1), MMP1 (gene 4312) (UniProt P03956)
# Experiment: NVS_ENZ_hMMP1: NovaScreen (NVS) Enzymatic Assay for human Matrix Metalloproteinase-1 (MMP1) (AID 2283181)
# Summary of the method: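 Cell-free fluorescent substrate assay of human MMP1, read after 1 h. A single 25 uM duplicate screen was followed by concentration series to a maximum of 50 uM for actives meeting threshold; inhibition analysed against DMSO baseline.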
# human Matrix Metalloproteinase-1 (MMP1), MMP1 (gene 4312), sequence (P03956 whole entry, looked up): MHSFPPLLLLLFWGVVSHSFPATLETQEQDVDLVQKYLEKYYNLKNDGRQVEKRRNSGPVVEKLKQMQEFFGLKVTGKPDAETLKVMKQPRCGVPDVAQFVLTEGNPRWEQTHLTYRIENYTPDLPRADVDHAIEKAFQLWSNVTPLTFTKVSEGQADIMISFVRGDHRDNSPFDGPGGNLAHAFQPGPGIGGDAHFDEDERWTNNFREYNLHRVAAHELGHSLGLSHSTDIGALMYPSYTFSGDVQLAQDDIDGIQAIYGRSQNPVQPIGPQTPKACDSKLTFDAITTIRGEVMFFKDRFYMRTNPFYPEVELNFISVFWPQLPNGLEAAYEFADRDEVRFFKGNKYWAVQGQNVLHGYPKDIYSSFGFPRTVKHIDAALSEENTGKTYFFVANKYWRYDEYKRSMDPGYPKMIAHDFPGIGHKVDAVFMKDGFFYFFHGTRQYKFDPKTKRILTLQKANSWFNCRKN
SMILES,outcome,AC50
CCOc1cccc(C2(N3CCN(c4ccccc4)CC3)CCC(C)CC2)c1 (stereo unspecified),inactive,–
O=[N+]([O-])c1ccc(Oc2ccc(Cl)cc2Cl)cc1,inactive,–
Nc1ccc(N=Nc2ccccc2)cc1,–,16.9 µM (active)
Oc1ccccc1Cl,inactive,–
COP(=S)(OC)SCN1C(=O)c2ccccc2C1=O,–,11.7 µM (active)

# Target: Collagenase 3 (Homo sapiens) (UniProt P45452)
# Experiment: NVS_ENZ_hMMP13: NovaScreen (NVS) Enzymatic Assay for human Matrix Metalloproteinase-13 (MMP13) (AID 2283182)
# Description: NVS_ENZ_hMMP13 is a biochemical, single-readout assay that uses extracted gene-proteins in a cell-free assay. Measurements were taken 1 hour after chemical dosing in a 96-well plate.NVS_ENZ_hMMP13 is one of one assay component(s) measured or calculated from the NVS_ENZ_hMMP13 assay. It is designed to make measurements of enzyme activity, a form of enzyme reporter, as detected with fluorescence intensity signals by Fluorescence technology.Data from the assay component NVS_ENZ_hMMP13 was analyzed into 1 assay endpoint. This assay endpoint, NVS_ENZ_hMMP13, was analyzed in the positive analysis fitting direction relative to DMSO as the negative control and baseline of activity. Using a type of enzyme reporter, loss-of-signal activity can be used to understand changes in the enzymatic activity as they relate to the gene MMP13. Furthermore, this assay endpoint can be referred to as a primary readout, because this assay has produced multiple assay endpoints where this one serves a enzymatic activity function. To generalize the intended target to other relatable targets, this assay endpoint is annotated to the protease intended target family, where the subfamily is matrix metalloproteinase.
# Binding assays used specific radioligands (tritiated, iodinated) with non-radioactive competitive displacement ligands in agonist or antagonist protocols (as indicated) and various reference compounds and inhibitors to titrate specific binding to receptors and transporters. Most enzyme assays (CYPs, kinases, phosphatases, proteases, HDACs) used recombinant protein and specific substrates (fluorescence mostly, some colorimetric and radioactive) and inhibitors, followed by a biochemical separation of substrate and product. All assays for the biochemical HTS were initially run in duplicate at a single concentration (10 uM for CYP450 assays and 25 uM for all others). Assay-chemical combinations meeting a pre-defined threshold (e.g., 30% inhibition and other criteria defined below) were then run in singleton concentration-response format with maximum concentration of 20 uM for CYPs and 50 uM for all others. Each assay was run with positive and negative controls, and concurrent controls on every plate. The follow-up (secondary) screen tested active chemical-pairs in concentration series, as well as a few additional assays not tested in the primary screen, some selected negative inactives, and several cases re-run in the concentration series for confirmatory purposes.
SMILES,AC50,outcome
CCOc1cccc(C2(N3CCN(c4ccccc4)CC3)CCC(C)CC2)c1 (stereo unspecified),17.7 µM (active),–
Cc1ccc(N=C=O)cc1N=C=O,4.21 µM (active),–
O=C(Nc1ccccc1)c1ccccc1I,–,inactive
CN(C)[C@@H]1C(=O)C(C(N)=O)=C(O)[C@@]2(O)C(=O)C3=C(O)c4c(O)cccc4[C@@](C)(O)[C@H]3C[C@@H]12,–,inactive

# Target: human Matrix Metalloproteinase-7 (MMP7), MMP7 (gene 4316) (UniProt P09237)
# Sequence (P09237 whole entry, looked up): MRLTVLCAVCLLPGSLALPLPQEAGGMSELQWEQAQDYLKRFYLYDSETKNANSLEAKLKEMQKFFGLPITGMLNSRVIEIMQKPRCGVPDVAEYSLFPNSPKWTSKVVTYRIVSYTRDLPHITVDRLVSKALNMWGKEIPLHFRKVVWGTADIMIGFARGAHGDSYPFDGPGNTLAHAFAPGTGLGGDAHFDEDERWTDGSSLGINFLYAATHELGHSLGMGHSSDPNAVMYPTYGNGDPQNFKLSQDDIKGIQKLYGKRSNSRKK
# Experiment: NVS_ENZ_hMMP7: NovaScreen (NVS) Enzymatic Assay for human Matrix Metalloproteinase-7 (MMP7) (AID 2283183)
# Summary of the method: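 Compounds first tested at 25 uM in duplicate, then at up to 50 uM in concentration series if active. Protease activity measured by fluorescence intensity 1 h after dosing, with fitting relative to DMSO.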
SMILES,outcome,AC50
CC(C)COC(=O)c1ccccc1C(=O)OCC(C)C,inactive,–
O=C(Nc1ccccc1)c1ccccc1I,inactive,–
CCNS(=O)(=O)C(F)(F)C(F)(F)C(F)(F)C(F)(F)C(F)(F)C(F)(F)C(F)(F)C(F)(F)F,inactive,–
CC(C)N(Cc1ccccc1)C(=O)C(C)(C)C,inactive,–
CCC[CH2][Sn]([Cl])([CH2]CCC)[CH2]CCC,–,12.8 µM (active)
[As]#[In],inactive,–

# Target: human Matrix Metalloproteinase-2 (MMP2), MMP2 (gene 4313) (UniProt P08253)
# Sequence (P08253 whole entry, looked up): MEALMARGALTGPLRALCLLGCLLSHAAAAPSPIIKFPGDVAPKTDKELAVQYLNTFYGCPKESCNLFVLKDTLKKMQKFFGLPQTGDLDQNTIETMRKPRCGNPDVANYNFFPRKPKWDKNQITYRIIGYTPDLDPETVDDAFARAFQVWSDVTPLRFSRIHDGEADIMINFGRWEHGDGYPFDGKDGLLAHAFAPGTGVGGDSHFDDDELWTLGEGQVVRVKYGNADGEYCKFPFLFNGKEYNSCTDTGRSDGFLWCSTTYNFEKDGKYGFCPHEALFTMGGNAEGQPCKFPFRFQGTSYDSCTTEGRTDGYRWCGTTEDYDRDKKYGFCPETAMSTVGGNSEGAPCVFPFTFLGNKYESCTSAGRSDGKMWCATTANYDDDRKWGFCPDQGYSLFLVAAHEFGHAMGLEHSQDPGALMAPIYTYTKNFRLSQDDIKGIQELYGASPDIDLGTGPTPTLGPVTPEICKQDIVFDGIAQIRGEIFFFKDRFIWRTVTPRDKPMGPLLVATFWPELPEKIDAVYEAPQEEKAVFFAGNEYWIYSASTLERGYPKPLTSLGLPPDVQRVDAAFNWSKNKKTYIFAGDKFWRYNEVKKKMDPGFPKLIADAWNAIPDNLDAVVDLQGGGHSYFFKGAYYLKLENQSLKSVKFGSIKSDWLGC
# Experiment: NVS_ENZ_hMMP2: NovaScreen (NVS) Enzymatic Assay for human Matrix Metalloproteinase-2 (MMP2) (AID 2283184)
# Summary of the method: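 Compounds first screened in duplicate at a single 25 uM, with actives followed up in concentration series. Recombinant human MMP2 cleaves a fluorogenic substrate; fluorescence taken at 1 h, inhibition fitted relative to DMSO.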
SMILES,outcome,AC50
Clc1ccc(C(c2ccc(Cl)cc2)C(Cl)(Cl)Cl)cc1,inactive,–
Nc1ccc(Oc2ccc(N)cc2)cc1,–,19.2 µM (active)
Cc1ccc(N=C=O)cc1N=C=O,–,10.3 µM (active)
CC(C)(C)C(O)(CCc1ccc(Cl)cc1)Cn1cncn1 (stereo unspecified),inactive,–
CN(C)C(=O)Nc1ccc(Cl)cc1,–,17.9 µM (active)
Oc1ccccc1Cl,inactive,–
CNC(=O)Oc1cccc2c1OC(C)(C)C2,inactive,–
CCCCCOC(=O)c1ccccc1C(=O)OCCCCC,inactive,–

# Target: human Matrix Metalloproteinase-3 (MMP3), MMP3 (gene 4314) (UniProt P08254)
# Sequence (P08254 whole entry, looked up): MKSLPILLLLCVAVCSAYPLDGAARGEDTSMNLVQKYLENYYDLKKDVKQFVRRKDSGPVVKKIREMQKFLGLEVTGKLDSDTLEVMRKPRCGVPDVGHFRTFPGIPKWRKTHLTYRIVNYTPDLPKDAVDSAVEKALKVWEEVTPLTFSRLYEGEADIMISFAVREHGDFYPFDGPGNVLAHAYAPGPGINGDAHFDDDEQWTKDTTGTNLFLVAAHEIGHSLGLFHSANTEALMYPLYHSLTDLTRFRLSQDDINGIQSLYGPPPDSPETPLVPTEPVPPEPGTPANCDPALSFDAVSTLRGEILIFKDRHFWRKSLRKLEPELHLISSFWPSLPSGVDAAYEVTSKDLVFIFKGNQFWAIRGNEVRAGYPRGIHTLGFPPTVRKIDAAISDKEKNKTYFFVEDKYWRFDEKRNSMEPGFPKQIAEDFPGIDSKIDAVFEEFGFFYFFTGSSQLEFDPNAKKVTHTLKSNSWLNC
# Experiment: NVS_ENZ_hMMP3: NovaScreen (NVS) Enzymatic Assay for human Matrix Metalloproteinase-3 (MMP3) (AID 2283185)
# Summary of the method: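 Fluorescent substrate turnover by recombinant MMP3 read after 1 h, signal loss scored against DMSO. Compounds first run in duplicate at 25 uM single dose, then actives confirmed by concentration series.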
SMILES,AC50,outcome
c1ccc2c(c1)-c1cccc3cccc-2c13,5.24 µM (active),–
Cc1ccc(N=C=O)cc1N=C=O,40 µM (active),–
CC(C)(C)C(O)(CCc1ccc(Cl)cc1)Cn1cncn1 (stereo unspecified),–,inactive
CN(C)C(=O)Nc1ccc(Cl)cc1,–,inactive
Oc1ccccc1Cl,–,inactive
CN(C)[C@@H]1C(=O)C(C(N)=O)=C(O)[C@@]2(O)C(=O)C3=C(O)c4c(O)cccc4[C@@](C)(O)[C@H]3C[C@@H]12,–,inactive
ClCCOCCCl,–,inactive
Clc1ccc(Cl)c(Cl)c1,–,inactive
